Test [1] in a line: qHTS Assay for Identifying Gametocytocidal Compounds (AID 743244; active = well fitted curve in the direction sought with a large enough effect; an effect the other way counts as inactive or inconclusive;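 also: % is scaled to controls: 0 for no effect and ±100 for the full control effect; actives lower the fluorescent signal which means gametocytes are killed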). Conditions: P. falciparum 3D7 stage III-V gametocytes, alamarBlue, 72 h; max response: stronger effect = lower value. An outline of the steps: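 Fluorescence at Ex 525/Em 598 nm, recorded 24 h after alamarBlue addition, reports residual metabolic activity of 3D7 gametocytes (stages III–V) following 72 h compound exposure at 37 °C, 5% CO2.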
(qHTS replaces the single test concentration by a dilution series.)

A short description of test [2]: qHTS profiling for inhibitors of Plasmodium falciparum (3D7) proliferation (AID 743322).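 Also: infected erythrocytes exposed to compound for 72 h before lysis; 100% = DMSO vehicle wells and 0% = 0.29 µM artemisinin.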 The following applies: P. falciparum 3D7 proliferation; at 28.7 µM (top of the series) unless noted. The method, boiled down: (§1)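 Parasite DNA was quantified by SYBR Green I fluorescence (ex 485, em 535 nm) after overnight lysis in saponin/Triton buffer at room temperature. Cultures at 0.3% parasitemia and 2.5% hematocrit were first exposed to compound for 72 h at 37 C; signals were normalised to artemisinin (0.29 uM) and vehicle wells.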

A short description of test [3]: qHTS profiling for inhibitors of Plasmodium falciparum (DD2) proliferation (AID 743323). The following applies: lower = more inhibition; at 28.7 µM (top of the series) unless noted. The method, boiled down:
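Parasite DNA quantified by SYBR Green fluorescence (ex 485, em 535 nm) after saponin/Triton lysis and overnight dark incubation. Cultures: 0.3% parasitemia, 2.5% hematocrit, 72 h, 37 C; data scaled between DMSO and 0.29 uM artemisinin.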

The nature of test [4]: qHTS profiling of the MIPE4 collection as inhibitors of Plasmodium falciparum (3D7) proliferation (AID 743344).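 Also: scaled between DMSO vehicle wells and 0.29 µM artemisinin as full inhibition.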 The following applies: P. falciparum 3D7 in erythrocytes, SYBR Green DNA fluorescence, 72 h; at 28.5 µM (top of the series) unless noted. An outline of the steps:
as §1

The nature of test [5]: qHTS profiling of the MIPE4 collection as inhibitors of Plasmodium falciparum (DD2) proliferation (AID 743345). Conditions: P. falciparum Dd2 in erythrocytes, SYBR Green DNA, 72 h; at 28.5 µM (top of the series) unless noted. An outline of the steps: as §1
Test [6] in a line: qHTS profiling of the MIPE4 collection as inhibitors of Plasmodium falciparum (DD2) proliferation (Rep 2) (AID 743346). The following applies: P. falciparum Dd2 in erythrocytes, SYBR Green DNA, 72 h; at 28.5 µM (top of the series) unless noted. An outline of the steps: as §1
Test [7] in a line: qHTS profiling of the MIPE4 collection as inhibitors of Plasmodium falciparum (HB3) proliferation (AID 743347).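 Also: plate controls were DMSO vehicle wells for no effect and artemisinin wells for full effect.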 Conditions: P. falciparum HB3 in erythrocytes, SYBR Green DNA, 72 h; at 28.5 µM (top of the series) unless noted. The method, boiled down: as §1
Test [8] is described as follows: qHTS profiling for inhibitors of Plasmodium falciparum (HB3) proliferation (AID 743324; active = well fitted curve in the direction sought with a large enough effect; an effect the other way counts as inactive or inconclusive;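 also: 100% = DMSO vehicle wells and 0% = artemisinin-treated control wells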). Conditions: Plasmodium falciparum HB3 blood-stage proliferation; at 28.7 µM (top of the series) unless noted. The method, boiled down: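 SYBR Green fluorescence (485 ex/535 em) of lysed cultures, incubated overnight at room temperature in the dark, quantifies parasite DNA. Infected erythrocytes at 0.3% parasitemia and 2.5% hematocrit were exposed 72 h; values normalized to DMSO and 0.29 uM artemisinin controls.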

Records with an inconclusive call do not appear. The source made the active and inactive calls. Unless noted, no rule for the calls is given here.

In the case of `COc1ccc(CC2=NN3C([C@@H](CCc4ccccc4)[C@@H](C)O)=NC(C)C3C(=O)N2)cc1OC` (some centres undefined), in test [1], the max response was -6.02% (inactive). In addition, the remaining parasite growth % (stronger effect = lower value) in test [2] stood at 71.5%. Besides, the activity, percent of control in test [3] is 64.6%. In test [4], this compound showed a parasite growth, % of DMSO control of 87.2%. Also, the parasite growth remaining, % of DMSO control (lower = more inhibition) in test [5] was found to be 99.9%. In test [6], this compound returned a parasite growth, % of control (lower = inhibition) of 46.9%. In test [7], this compound registered a growth, % of control of 82%.

`CC(C)(N)C(=O)N[C@H](COCc1ccccc1)C(=O)N1CCC2(CC1)CN(S(C)(=O)=O)c1ccccc12`: the remaining parasite growth % (stronger effect = lower value) in test [2] came out at 88.9%. Further, the activity, percent of control in test [3] was found to be 10.9%. This compound came in with a parasite growth, % of DMSO control in test [4] of 22.8%. Also, the parasite growth remaining, % of DMSO control (lower = more inhibition) in test [5] came to 10.9%. This compound also displayed a parasite growth, % of control (lower = inhibition) in test [6] of 7.19%. This compound also returned a growth, % of control in test [7] of 26.2%.

With `CN(C(=O)c1ccc(F)cc1C(F)(F)F)C1CCN(c2nnc(-c3ccnn3C)c3ccccc23)CC1`, in test [1], the max response was 1.04% (inactive). Moreover, the remaining parasite growth % (stronger effect = lower value) in test [2] came out at 59.4%. In test [3], the activity, percent of control amounted to 71.6%. The parasite growth, % of DMSO control in test [4] was 16.1%. The compound also showed a parasite growth remaining, % of DMSO control (lower = more inhibition) in test [5] of 61.1%. In test [6], this compound showed a parasite growth, % of control (lower = inhibition) of 45.1%. Moreover, the growth, % of control in test [7] worked out at 21.1%.

Regarding `CC(C)(C)OC(=O)CN(Cc1ccc(Cl)cc1)Cc1ccc([N+](=O)[O-])s1`, the remaining parasite growth % (stronger effect = lower value) in test [2] came to 2.82%. The activity, percent of control in test [3] was 3.12%. The compound further had a parasite growth, % of DMSO control in test [4] of 99.5%. Further, in test [5], the parasite growth remaining, % of DMSO control (lower = more inhibition) is 19.7%. In addition, in test [6], the parasite growth, % of control (lower = inhibition) is 26.7%. The same compound yielded a growth, % of control in test [7] of 51.3%.

`COc1ccc(-c2ccc3c(N4CCOCC4)nc(N4C[C@@H](C)O[C@@H](C)C4)nc3n2)cc1CO`: in test [2], the remaining parasite growth % (stronger effect = lower value) came to 20.8%. Besides, in test [3], the activity, percent of control came to 25.3%. Moreover, the remaining proliferation (% of control), lower = more inhibition in test [8] was 18.1%. The compound further gave a parasite growth, % of DMSO control in test [4] of 6.12%. The compound further returned a parasite growth remaining, % of DMSO control (lower = more inhibition) in test [5] of 15.1%. The compound further came in with a parasite growth, % of control (lower = inhibition) in test [6] of 17.2%. The growth, % of control in test [7] came out at 5.91%.

As to `COc1ccc(-c2ccc3c(N4CCOC[C@H]4C)nc(N4CCOC[C@H]4C)nc3n2)cc1CO`, in test [2], the remaining parasite growth % (stronger effect = lower value) was 15.5%. Further, in test [3], the activity, percent of control came out at 19.8%. The remaining proliferation (% of control), lower = more inhibition in test [8] was 10.7%. In test [4], this compound showed a parasite growth, % of DMSO control of 6.01%. The parasite growth remaining, % of DMSO control (lower = more inhibition) in test [5] was 9.32%. For the same compound, the parasite growth, % of control (lower = inhibition) in test [6] was 13.1%.

As to `CCN(c1ccccc1)c1cc(NC)[n+](C)c(C)n1`, the remaining parasite growth % (stronger effect = lower value) in test [2] amounted to 76.6%. The activity, percent of control in test [3] amounted to 73.7%. This compound also had a remaining proliferation (% of control), lower = more inhibition in test [8] of 38.1%. Further, the parasite growth, % of DMSO control in test [4] stood at 47.7%. In addition, the parasite growth remaining, % of DMSO control (lower = more inhibition) in test [5] turned out to be 94.6%. Moreover, the parasite growth, % of control (lower = inhibition) in test [6] stood at 58.7%. This compound also displayed a growth, % of control in test [7] of 85.9%.

On to `O=c1[nH]c(-c2ccc(C(F)(F)F)cc2)nc2c1CSCC2`, for which, in test [1], the max response was 12% (inactive). Further, the remaining parasite growth % (stronger effect = lower value) in test [2] was 106%. The activity, percent of control in test [3] came out at 103%. Moreover, in test [4], the parasite growth, % of DMSO control worked out at 74.2%. This compound came in with a parasite growth remaining, % of DMSO control (lower = more inhibition) in test [5] of 93.9%. Also, the parasite growth, % of control (lower = inhibition) in test [6] turned out to be 74.7%. Moreover, the growth, % of control in test [7] worked out at 86.7%.

`OCCC#Cc1nc(-c2ccc(F)cc2)c(-c2ccncc2)n1CCCc1ccccc1`: in test [2], the remaining parasite growth % (stronger effect = lower value) came to 1.18%. The activity, percent of control in test [3] came out at 8.27%. The compound further displayed a remaining proliferation (% of control), lower = more inhibition in test [8] of 7.5%. The parasite growth, % of DMSO control in test [4] came to 15%. In test [5], the parasite growth remaining, % of DMSO control (lower = more inhibition) was determined as 21.2%. Besides, the parasite growth, % of control (lower = inhibition) in test [6] is 15.5%. This compound displayed a growth, % of control in test [7] of 7.31%.

Turning to `CC1(C)SCCN(S(=O)(=O)c2ccc(OCC#CCO)cc2)[C@@H]1C(=O)NO`, in test [1], the max response is 1.92% (inactive). For the same compound, the remaining parasite growth % (stronger effect = lower value) in test [2] is 107%. For the same compound, the activity, percent of control in test [3] is 104%. In test [4], this compound showed a parasite growth, % of DMSO control of 65.2%. Further, in test [5], the parasite growth remaining, % of DMSO control (lower = more inhibition) turned out to be 66%. The compound further had a parasite growth, % of control (lower = inhibition) in test [6] of 70%. This compound showed a growth, % of control in test [7] of 112%.

Regarding `Cc1cnc(Nc2ccc(OCCN3CCCC3)cc2)nc1Nc1cccc(S(=O)(=O)NC(C)(C)C)c1`, in test [2], the remaining parasite growth % (stronger effect = lower value) was found to be 1.03%. In test [3], the activity, percent of control was 52.4%. In addition, in test [8], the remaining proliferation (% of control), lower = more inhibition was 1.48%. The parasite growth, % of DMSO control in test [4] amounted to 6.36%. Moreover, the parasite growth remaining, % of DMSO control (lower = more inhibition) in test [5] was found to be 25.8%. The parasite growth, % of control (lower = inhibition) in test [6] is 11%. Moreover, the growth, % of control in test [7] was determined as 2.63%.

(Values after PubChem BioAssay (NCATS).)
